This is a sample that favours compounds with a hit; in the whole collection about 2.4% have one here.
WRN inhibitor: inhibitors of human WRN helicase | WRN helicase unwinding, fluorescent forked duplex, kinetic | 360,000 tested, 0.46% active | Potency, µM (titrated, usually from 114 µM), inactives show at the top dose activity change, negative = inhibition, actives largely listed as inhibitors | Q14191; further: on the % scale 0 is the no-effect control and ±100 the full control effect; nearly all actives have a fitted effect of over 55% in size
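WRN at 20 nM final was preincubated with compound for 15 min at room temperature; reaction started with 100 nM forked duplex oligonucleotide carrying fluorophore and quencher plus 2 mM ATP (final). Unwinding followed kinetically by red fluorescence (ex 525/em 598 nm).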
POLI inh: blocks human DNA polymerase iota activity | Q9UNA4 | Pol iota fluorescent replication assay, 10 min | Potency, µM (doses to about 115 µM), for inactives: at the top dose activity, negative = inhibition, actives largely listed as inhibitors | 390,000 tested, 1% active
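Fluorescent replication assay read twice, at 0 min and 10 min after adding 50 nM (final) substrate. Enzyme (10 nM) and compounds were first incubated 15 min at room temperature; enzyme-free buffer wells were negative controls.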
FEN1 inh: inhibitors of human flap endonuclease 1 | Potency, µM (series often up to 114 µM), inactives show top-dose activity change, negative = inhibition, hits mostly inhibitors | P39748 | AID 588795 | 390,000 tested, 0.35% active | Recombinant FEN1 flap cleavage, fluorescence, 15 min; further: on the % scale 0 is the no-effect control and ±100 the full control effect; nearly all actives have a fitted effect of over 65% in size
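In this screen, 50 nM flap DNA substrate was added to 10 nM FEN1 pretreated with compound for 15 min at room temperature; cleavage was followed with reads at 0 and 15 min, and Hill fitting gave concentration–response parameters.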
Pol kappa inh: blocks human DNA polymerase kappa activity. purified Pol kappa, fluorescent DNA synthesis assay, 10 min. Potency, µM (highest dose often 107 µM), without a hit: top-dose activity, negative = inhibition, usual class: inhibitors. 400,000 tested, 0.53% active; further: on the % scale 0 is the no-effect control and ±100 the full control effect
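Inhibition of 10 nM Pol kappa is measured by a fluorescent read-out at 0 and 10 min following addition of 50 nM substrate (final), with a 15-min room-temperature compound preincubation.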
POLH inh: blocks human DNA polymerase eta activity | Q9Y253 | recombinant Pol eta, fluorescent DNA replication assay | Potency, µM (top dose mostly 114 µM), for inactives: at the top dose activity change, negative = inhibition, usual class: inhibitors | 390,000 tested, 1.2% active | AID 588591; further: on the % scale 0 is the no-effect control and ±100 the full control effect
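Pol eta (10 nM) was preincubated with compounds for 15 min at room temperature, after which fluorescent replication substrate (50 nM final) was added to start the reaction. Fluorescence was read kinetically at 0 and 10 min.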
Pol beta inh: DNA polymerase beta (human) inhibition. P06746. Pol beta primer extension/strand displacement, fluorescence kinetic. Potency, µM (highest dose often 114 µM), inactives show at the top dose activity change, negative = inhibition, usual class: inhibitors. 340,000 tested, 1.3% active. AID 485314; further: on the % scale 0 is the no-effect control and ±100 the full control effect
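Pol beta (10 nM) and compounds were preincubated 15 min at room temperature, then 50 nM substrate (final) started primer extension/strand displacement. Reads were taken at 0 and 10 min; concentration-response data were fitted to a four-parameter Hill equation.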
PGK validate: blocks T. brucei phosphoglycerate kinase | shares compounds with Pol kappa inh | TbPGK coupled GAPDH assay, Kinase-Glo luminescence | Potency, µM (titrated, usually from 57.5 µM), for the others: top-dose activity change, negative = inhibition, actives largely listed as inhibitors | 500 tested, 79% active | AID 686980; further: on the % scale 0 is the no-effect control and ±100 the full control effect; nearly all actives have a fitted effect of over 65% in size
POLI cherry-pick: Confirm cherry-picked inhibitors of human polymerase iota; shares compounds with Pol kappa inh; Pol iota primer extension, TAMRA/BHQ fluorescence; Potency, µM, most hits filed as inhibitors; 1,500 tested, 77% active
Active calls of the source: *; ? = inconclusive; . = not tested or not shown; [ ] = dose if it differs, or a comment. The call rests on the fitted dose curve; in most records, active means well fitted curve in the direction sought with a large enough effect; inconclusive means small, poorly fitted or top-dose-only effect, or another doubt; inactive means no such curve, though single readings can be large; an effect the other way counts as inactive or inconclusive. Potency means the concentration at half of the fitted maximal effect.

SMILES	WRN inhibitor	POLI inh	FEN1 inh	Pol kappa inh	POLH inh	Pol beta inh	PGK validate	others
CNc1nc(N2CCCN(C)CC2)nc2cc(OC)c(OC)cc12	.	?	?	-22.9%	.	.	.
COc1ccc(C(=O)O/N=C(\N)c2ccccc2)cc1	-5.3%	51.5%	1.7%	-3.1%	-16.4%	2.6%	8.19µM*
O=C1NC(=Nc2ccc(Cl)cc2)/C(=C/c2ccco2)S1	-6.7%[11.6 µM]	28.2µM*	-4.5%	?	56.2µM*	8.91µM*	.	POLI cherry-pick=?
Cc1ccc(C(=O)O/N=C(\N)c2ccccn2)c(Cl)c1	-2.2%	6.5%	19.1%	-6.3%	-0.4%	17.4%	18.3µM*
Cc1cccc(NC(=O)CSc2nc(C3CC3)nc3ccccc23)c1	-5.4%[11.6 µM]	22.4µM*	4.9%	-5.6%	39.8µM*	22.4µM*	.	POLI cherry-pick=67*
O=c1c2ccccc2cnn1-c1nc2ccccc2[nH]1	-2.4%	24.9%	-16.3%	1.7%[60.1 µM]	-7.7%	20.1%	5.8µM*
O=C(O)c1ccc(N/N=C/c2ccc3c(c2)OCO3)cc1	-9.2%	23.3%	7.6%	-7.6%	-11.7%	21.5%	10.3µM*
CCCSc1ccc2nc(-c3ccccc3)cn2c1	-30.9%	-11.6%	-21.9%	-27.7%	-11.7%	-0.3%	18.3µM*
COc1ccc(C(=O)O/N=C(/C)c2cccs2)cc1	-13.3%	2.6%	-5.3%	-3.2%	-9.7%	13.5%	5.8µM*
c1ccc2nccnc2c1	.	-20.3%	-19.4%	-2.0%	.	.	.
Cc1ccc(N=C2NC(=O)CS2)cc1	0.6%	7.2%	-4.0%	-11.1%	9.9%	-23.7%	.
CCCCCC(=O)Nc1cc(S(=O)(=O)O)cc2cc(S(=O)(=O)O)cc(O)c12	6.31µM*	1µM*	10µM*	1.41µM*	-99.1%	.	0.231µM*
CCOc1cccc(C2C=C(c3ccc4c(c3)OCO4)NC(c3ccc(Cl)cc3)N2)c1O (stereo unspecified)	.	-28.8%	-4.7%	-8.8%	.	.	.
O=c1[nH]c2ccccc2c2nc3ccccn3c12	3.2%	2.6%	?	13.3%	-0.1%	6.7%	.
CCN(CC)S(=O)(=O)c1ccc2c(c1)N(CC(=O)N1CCN(c3cccc(C)c3C)CC1)C(=O)CO2	.	4.1%	4.0%	-6.9%[60.1 µM]	-22.3%	0.3%	.
Cc1cccc(N2CCN(C(=O)c3cc4ccc5cccnc5c4[nH]3)CC2C)c1 (stereo unspecified)	.	15.4%	-3.0%	-10.9%	-10.8%	-17.7%	.
Cc1cc2nccc(/C=C/c3ccc(N(C)C)cc3)c2cc1C	.	?	-4.8%	-16.2%	.	.	.
COc1ccc(S(=O)(=O)NCCc2sc(-c3cccnc3)nc2C)cc1	.	9.0%	-9.0%	-6.3%[60.1 µM]	7.6%	18.1%	.
Cc1cc(C)c2c(n1)sc1c(O)cc(=O)[nH]c12	?	?	?	79.4µM*	79.4µM*	?	.	POLI cherry-pick=47.4*
Cc1nc(N2CCN(C)CC2)c2nnn(Cc3ccccc3)c2n1	.	14.5%	0.5%	2.1%	.	.	.
N#Cc1c(-c2ccccc2)c(C#N)c2nc3ccccc3n2c1N	-9.8%[11.6 µM]	15.8µM*	-4.3%	-34.8%	-6.3%	-8.3%	.	POLI cherry-pick=?
COCCn1c(C)cc(C2=NNC(=NC3CC3)SC2)c1C	4.1%	206.1%	4.8%	-2.2%	-18.3%	5.7%	16.3µM*
COc1cccc(C(=O)O/N=C(\N)c2ccccn2)c1	2.7%	-9.8%	-1.8%	-5.7%	-1.4%	15.6%	14.6µM*
CN(C)c1c(Cl)cc(/C=C/c2ccnc3ccccc23)cc1Br	.	?	-31.4%	-2.8%	.	.	.
C[C@@H]1O[C@@H](O[C@H]2[C@H](O)[C@@H](O)[C@H](Oc3c(-c4ccc(O)c(O)c4)oc4cc(O)cc(O)c4c3=O)O[C@@H]2CO)[C@H](O)[C@H](O)[C@H]1O	-16.4%	?	?	?	?	.	.
SMILES	WRN inhibitor	POLI inh	FEN1 inh	Pol kappa inh	POLH inh	Pol beta inh	PGK validate	others
CCCCNc1cc(NC2CCCCC2)c2c3c(onc13)-c1ccccc1C2=O	.	?	4.2%	-6.6%	70.8µM*	?	.	POLI cherry-pick=59.7*
Cc1cc2c(NC(=O)Nc3ccccc3)cccc2nn1	0.3%	132.7%	-6.5%	1.6%	-9.9%	-1.8%	.
Cc1cc(C=C2C(=O)c3ccccc3C2=O)c(C)n1C	-17.4%	41.6%	-8.2%	-12.1%	-8.3%	0.6%	.
O=C(N/N=C/c1c[nH]c2ccc(Br)cc12)c1ccncc1	?	56.2µM*	-7.3%	-23.7%	?	?	.	POLI cherry-pick=67*
CCOc1ccc(-c2nc(SCC(=O)Nc3cc(F)ccc3F)n3[nH]c(=O)cc3n2)cc1	.	-0.2%	-20.5%	14.6%	-5.8%	4.47µM*	5.8µM*
Nc1ccc(N2CCCCC2)c2nonc12	?	?	?	-6.2%	35.5µM*	8.5%	.	POLI cherry-pick=?
Cc1ccc(S(=O)(=O)C(CNC(=O)COc2ccccc2)c2cccs2)cc1 (stereo unspecified)	.	1.1%	-10.1%	-7.3%[60.1 µM]	-14.0%	12.6µM*	?
CCc1ccc(C(=O)c2cn(CC(=O)Nc3ccc4c(c3)OCO4)c3cc(OC)c(OC)cc3c2=O)cc1	.	51.7%	-1.4%	4.5%	79.4µM*	6.31µM*	.	POLI cherry-pick=42.3*
O=C1Nc2cc3c(cc2C1=O)sc1ccccc13	44.7µM*	31.6µM*	?	?	44.7µM*	39.8µM*	.	POLI cherry-pick=?
CCc1cccc(-n2c(C)nc3c(cnn3-c3ccc(C)c(C)c3)c2=O)c1	.	14.2%	-6.2%	-5.4%	?	-23.4%	.
N#Cc1cccc(NC(=O)N2CC3(CCN(C(=O)c4ccco4)CC3)C2)c1	.	.	.	-8.0%[60.1 µM]	.	.	.
CC(=O)/C=C/c1ccc2c(c1)S(=O)(=O)N(C1CCCC1)[C@H]2CC(C)=O	.	?	?	-40.6%	.	.	.
Cc1ccc(CNC(=O)c2nnn(CC(=O)Nc3cccc(C)c3C)c2N)cc1	-15.8%[11.6 µM]	15.4%	-7.1%	-10.2%	?	?	.	POLI cherry-pick=26.7*
Nc1nc(NCC2CCCO2)nc(NCC2CCCO2)c1[N+](=O)[O-] (stereo unspecified)	9.3%	5.2%	-2.6%	0.5%	-25.0%	39.2%	.
CC(=O)c1c(C(C)=O)c(C)n(-c2ccc(C(=O)O)cc2)c1C	-2.7%	6.4%	0.6%	0.9%	-0.1%	10.4%	.
O=C(Nc1ccc(Cc2ccc(NC(=O)Nc3cccnc3)cc2)cc1)Nc1cccnc1	-9.6%[11.6 µM]	.	.	.	44.7µM*	.	.	POLI cherry-pick=?
